Measured values: PubChem BioAssay AID686978 (National Center for Advancing Translational Sciences (NCATS), 2013)
Out of some 420,000 compounds screened, about 64,000 (15%) were called active. About 27% were inconclusive and are not listed. The list is a sample of the results. Unmarked numbers belong to inactive results. Calls follow the shape of the dose curve; as a rule, active = well fitted inhibition curve with a large enough effect; inconclusive = small, poorly fitted or top-dose-only effect; inactive = flat fitted curve, though single readings scatter.

Assay: qHTS for Inhibitors of human tyrosyl-DNA phosphodiesterase 1 (TDP1): qHTS in cells in absence of CPT; also: nearly all actives have a fitted effect of over 55% in size
Details: DT40 Tdp1-/- hTDP1 cells, no CPT, ATP luminescence, 48 h; activity change, negative = growth inhibition: at 46.2 µM (top of the series)
In short: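 Readout: luminescence from CellTiter-Glo after 30 min in the dark at RT. Cells: DT40 Tdp1-/- with stable hTDP1, 400/well. Exposure: compounds alone, ≥48 hr, 37 °C.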
% is scaled to controls: 0 for no effect and ±100 for the full control effect; potency is read from the fitted curve at half-maximal effect.

Row | Structure (SMILES) | activity change, negative = growth inhibition [%] | Potency
1 | Cc1cccc(OCc2nnc(SCC(=O)N3CCN(C(=O)c4ccco4)CC3)n2C)c1C | -13.6 | 
2 | O=C1c2cccc(OCC(=O)N3N=C(c4cccs4)CC3c3ccc(F)cc3)c2CCN1Cc1ccccc1 (stereo not given) |  | 9.2 µM (active)
3 | CC(=O)Nc1ccc(/C=N/NC(=O)c2cccs2)cc1 | 0.163 | 
4 | CN(C)c1cc(N)c2ccccc2n1 (tested in a mixture with another compound) | -26.8 | 
5 | O=C(NCc1ccncc1)NC12CC3CC(CC(C3)C1)C2 | -16.2 | 
6 | CCN(CC)P(=O)(/C(Cl)=C\Nc1c(C)n(C)n(-c2ccccc2)c1=O)N(CC)CC | -4.15 | 
7 | Cc1cccc(N2CCN(C(c3ccccc3)c3nnnn3CC3CCCO3)CC2)c1C (stereo not given) |  | 11.6 µM (active)
8 | Cc1ccc(Cn2c(C)c3cnn(CC(=O)NCCN4CCOCC4)c(=O)c3c2C)cc1 | -3.15 | 
9 | CS(=O)(=O)n1nc(-c2ccco2)nc1N | -3.7 | 
10 | CCn1c(-c2ccoc2C)n[nH]c1=S | -8.7 | 
11 | COc1ccc(O)c(C(=O)c2cnc3onc(C(C)C)c3c2)c1 | -25.8 | 
12 | CN(C)S(=O)(=O)c1ccc(C(=O)NCCN=C2NS(=O)(=O)c3ccccc32)cc1 | 4.5 | 
13 | O=C1Cc2cc(S(=O)(=O)Nc3cccc(F)c3)ccc2N1 | 0.84 | 
14 | CCOCCC(=O)Nc1ccc2c(c1)c(=O)n(C)n2-c1ccc2ccccc2c1 |  | 5.8 µM (active)
15 | CC1(c2ccccc2)NC(=O)N(CC(=O)Nc2cc(Cl)ccc2N2CCOCC2)C1=O (stereo not given) | 3.58 | 
16 | Cc1cc(/C=N/Nc2ccc([N+](=O)[O-])cn2)c(C)n1-c1cccc(C(=O)O)c1 | 13.9 | 
17 | CCOC(=O)c1ccc(NC(=S)N2CCN(c3ccccn3)CC2)cc1 | -3.2 | 
18 | COCCCN1C(=O)C(CC(=O)NCc2cccs2)CC(C(=O)N2CCOCC2)=C1C (stereo not given) | 3.62 | 
19 | COc1ccc(S(=O)(=O)NC(=O)C2(C)CCN2C(=O)COc2ccc(Cl)cc2)cc1 (stereo not given) | -15.8 | 
20 | Cc1ccc(-c2nnc(Nc3cccc(Br)c3)c3ccccc23)cc1S(=O)(=O)NCC1CCCO1 (stereo not given) |  | 11.6 µM (active)
21 | C=CCOc1c(CNn2cn[nH]c2=S)cccc1OC | -26.1 | 
22 | COc1ccc(COC(=O)NC(C(=O)O)c2ccccc2)cc1 (stereo not given) | -15.9 | 
23 | Cc1cc(C)n2nc(C(=O)Oc3ccc4c(c3)OCO4)nc2n1 | -23.2 | 
24 | NC(=O)Cc1ccc2c(c1)[nH]c1ccccc12 | -1.59 | 
25 | NS(=O)(=O)c1ccc(CCNC(=O)Nc2ccc(Cl)cc2)cc1 | -22.3 | 
26 | Cc1ccc(OCc2cc(C(=O)N(C)CCc3ccccc3)no2)cc1C | -19 | 
27 | Cc1ccc(N2C(=O)C3C(c4ccccc4)(C2=O)C3(c2ccccc2)c2ccccc2)cc1 (stereo not given) |  | 13 µM (active)

Row | Structure (SMILES) | activity change, negative = growth inhibition [%] | Potency
28 | C=CCn1c(COc2ccccc2)nnc1SCC(=O)NCC(=O)OCC | -27.1 | 
29 | CN(CC(=O)Nc1ccc(S(=O)(=O)N2CCCC2)cc1)Cc1ccc(Cl)c(Cl)c1 |  | 18.4 µM (active)
30 | CC(=O)c1c(-c2ccccc2)c2ccccc2[nH]c1=O | -0.0692 | 
31 | Cn1c(N)cc(-c2ccc(F)cc2)c(C#N)c1=O | 8.99 | 
32 | Cc1nc2nc(CSc3nc4ccccc4s3)cc(=O)n2[nH]1 | -12 | 
33 | COc1cccc(CNc2nccn(-c3ccc(OC)c(OC)c3)c2=O)c1 | -13.9 | 
34 | COc1cc(/C=C(/NC(=O)c2ccccc2)C(=O)Nc2cccc(O)c2)c([N+](=O)[O-])cc1OC | 5.97 | 
35 | CN(C(=O)c1cccc(NC(=O)C2CCN(C(=O)OC(C)(C)C)CC2)c1)C1CCC1 | -24.9 | 
36 | COc1ccc(S(=O)(=O)N2CCN(c3cnccn3)CC2)cc1 | -19.6 | 
37 | Cc1ccc(S(=O)(=O)NCC(=O)OCC(=O)N2CCc3ccccc32)cc1 | -22.6 | 
38 | COC1=CC(=O)OC(c2ccc(OC)cc2)C1 (stereo not given) | 2.03 | 
39 | CN(c1ccccc1)S(=O)(=O)c1ccc2[nH]c(=O)[nH]c2c1 | 0.432 | 
40 | CCN1CCCC1CNC(=O)c1cc2cc(OC)c(OC)cc2[nH]1 (stereo not given) | 11.2 | 
41 | O=C(NC1CCN(S(=O)(=O)c2ccc(F)cc2)CC1)c1ccccc1 | 6.91 | 
42 | Cc1cc(C)c2nc(NC(=O)C3CCCO3)sc2c1 (stereo not given) |  | inactive
43 | C#CCOCCOCCOCCNc1nc(N2CCN(C(=O)CCCCCCCCCCNC(=O)[C@H]([C@@H](C)CC)n3cc(CCCCN=C(N)N)nn3)CC2)nc(N2CCN(C(=O)CCCCCCCCCCNC(=O)[C@H](CO)n3cc(CCCSC)nn3)CC2)n1 |  | 8.2 µM (active)
44 | CCOC(=O)N1CCc2c(sc3c2C(=O)NC(c2ccccc2F)N3)C1 (stereo not given) |  | 16.4 µM (active)
45 | CCc1nnc(NC(=O)CSCc2cc(=O)n3cc(C)sc3n2)s1 | 11.4 | 
46 | C[C@@H]1CN([C@@H](C)CO)C(=O)CCCn2nncc2CO[C@H]1CN(C)C(=O)Nc1ccc(C(F)(F)F)cc1 | -17.4 | 
47 | Cc1csc2nc(COC(=O)c3ccc(NC(=O)COc4ccccc4F)cc3)cc(=O)n12 |  | 18.4 µM (active)
48 | O=C(OCC(=O)N1CCc2ccccc21)C1CCCN1S(=O)(=O)c1ccc(Cl)cc1 (stereo not given) | -9.63 | 
49 | COc1cccc(C(NC(C)=O)c2nc(-c3ccccc3OC)cs2)c1 (stereo not given) | -25.4 | 
50 | CCCCc1nnc(NC(=O)CSc2nc(C)cc(=O)[nH]2)s1 | -10.6 | 
51 | CCOC(=O)Cn1c(=O)oc2cc(S(=O)(=O)NCC3CCCO3)ccc21 (stereo not given) | -6.29 | 
52 | CSc1nc(-c2ccco2)nn1C(=O)CCc1ccccc1 | -2.42 | 
53 | COc1cccc(NC(=O)CC(c2ccc(OC(C)C)cc2)c2ccccc2OC)c1 (stereo not given) |  | 11.6 µM (active)
54 | CCn1cc(C(=O)N[C@@H](C)C(=O)NCCO)c(=O)c2cc3c(cc21)OCO3 | 34.9 | 

Row | Structure (SMILES) | activity change, negative = growth inhibition [%] | Potency
55 | CSCC[C@H](NC(=O)NC1CCCC1)C(=O)O | 17.5 | 
56 | NC(=O)c1nnsc1-c1ccc(-c2snnc2C(N)=O)cc1 | 1.83 | 
57 | COc1cc(CCC(=O)N2CCN(c3ccccc3Cl)CC2)cc(OC)c1OC |  | 11.6 µM (active)
58 | Cc1ccc2c(c1)c1ncn(Cc3ccc(F)cc3)c(=O)c1n2C | -28.1 | 
59 | COC(=O)c1ccccc1Sc1c(/C=N/OCc2ccc(Cl)cc2)c(C(F)(F)F)nn1C |  | 20.6 µM (active)
60 | CN1CCN(CCNC(=O)Nc2ccc([N+](=O)[O-])cc2)CC1 | -27.3 | 
61 | O=C(c1ccco1)N1CCN(c2cccc(Cl)c2)CC1 | -21.5 | 
62 | C/C(CC(=O)Nc1cccc(C(F)(F)F)c1)=N\NC(=O)C(=O)NCC(C)C | 4.51 | 
63 | CCCC(=O)Nc1cc2nn(-c3ccccc3)nc2cc1C | -21 | 
64 | CCn1c(O)c2ccc(C(=O)N=NC(=O)c3cccnc3)cc2c1O | -4.25 | 
65 | CN(C)CCNC(=O)Nc1cccc(Cl)c1Cl | -9.59 | 
66 | c1ccc2c(C[n+]3csc4ccccc43)cccc2c1 |  | 0.82 µM (active)
67 | CC(C)Cn1c(N)c(C(=O)COC(=O)CN2C(=O)C3CC=CCC3C2=O)c(=O)n(C)c1=O (stereo not given) |  | 9.2 µM (active)
68 | O=C(c1cc(-c2ccc(O)cc2)on1)N1CCCc2ccccc21 | -27.9 | 
69 | Cc1cc([N+](=O)[O-])ccc1NC(=O)C1CCCO1 (stereo not given) | -7.79 | 
70 | CCNS(=O)(=O)c1ccc(CCC(=O)N2CCN(c3cc(Cl)ccc3C)CC2)cc1 |  | 11.6 µM (active)
71 | CC1CCCCC1NCC(=O)Nc1ccccc1C(=O)Nc1ccccc1 (stereo not given) |  | 14.6 µM (active)
72 | CCc1ccc[n+](-c2nc([O-])sc2C=O)c1 | 1.39 | 
73 | COc1ccc(-c2nnco2)cc1OC | -8.54 | 
74 | COc1ccc(NS(=O)(=O)c2cc(NC(=O)/C=C/c3cc(OC)c(OC)c(OC)c3)ccc2N2CCCCC2)cc1 | -18.2 | 
75 | O=C(COC(=O)/C=C/c1nc2ccccc2s1)Nc1ccccc1Oc1ccccc1 | -27 | 
76 | CCN(Cc1ccccc1)C(=O)CSc1nc(C)cc2c1C(=O)OC2 | -3.19 | 
77 | O=C1CCN(CCCc2ccccc2)CCN1CCO | -1.55 | 
78 | CCCCCc1ccc(-c2ccc(OCC)cc2)nc1 | -15.2 | 
79 | OC1CSc2nc3ccccc3n2C1 (stereo not given) | 4.08 | 
80 | CCN(CC)C(=O)CSc1nnc(-c2ccc(S(=O)(=O)NCc3ccccc3Cl)cc2)o1 | -18.3 | 
81 | CC(=O)NC(c1ccccc1)c1nc(-c2ccccc2C)cs1 (stereo not given) | -8.95 | 

Row | Structure (SMILES) | activity change, negative = growth inhibition [%] | Potency
82 | Cc1nc2ccc(C(=O)N(C)CC3CCCN(CCc4ccc(Cl)cc4)C3)cc2[nH]1 (stereo not given) | 5.16 | 
83 | COc1ccc(C(=O)NCC[N+](C)(C)C)cc1 | 25.2 | 
84 | Cc1sc2ncnc(N3CCC(C(=O)Nc4ccc(F)cc4Cl)CC3)c2c1C |  | 23.1 µM (active)
85 | N#Cc1ccccc1S(=O)(=O)N1CCN(Cc2c(O)ccc3ccccc23)CC1 | 0.994 | 
86 | CCc1cc(-c2nnn(CCC3COCCO3)c2CC)ccc1-c1cn(Cc2ccc3ccccc3c2)nn1 (stereo not given) |  | 5.8 µM (active)
87 | O=C(NCc1ccccc1Cl)c1csc([C@@H]2O[C@H](CO)[C@@H](O)[C@H]2O)n1 | -14.7 | 
88 | CC1(c2nnc(Cc3ccccc3)o2)CC(c2ccccc2F)=NO1 (stereo not given) | -8.07 | 
89 | COc1ccc2[nH]cc(CCNc3nc(-c4cccc(NS(C)(=O)=O)c4)nc4ccccc34)c2c1 |  | 13 µM (active)
90 | COc1cc(NS(=O)(=O)c2ccc3ccccc3c2)c2ncccc2c1 |  | 7.31 µM (active)
91 | CN(Cc1c(F)cccc1Cl)S(=O)(=O)c1cccs1 | -16 | 
92 | CC(=O)c1nn(-c2ccc(C)cc2)cc1C(=O)c1cccc(Br)c1 | -28.5 | 
93 | CN(C(=O)c1ccno1)c1nnc(-c2cccnc2)s1 | -0.876 | 
94 | O=C(COC(=O)/C=C/c1ccc2c(c1)OCO2)NC1CCS(=O)(=O)C1 (stereo not given) | 14.5 | 
95 | CCn1c(SCC(=O)Nc2sc(C)c(C)c2C#N)nnc1C1CC1 | 6.18 | 
96 | COC(=O)c1ccc([C@@H](O)[C@H](C)C(=O)CC(=O)OC(C)(C)C)cc1 | -16.3 | 
97 | O=C(Nc1ccc2c(c1)OCCO2)c1ccoc1 | -33.9 | 
98 | COc1ccc(Cn2ccnc2SCC(=O)NCc2ccco2)cc1 | -8.83 | 
99 | CCCCCCCCn1c2c(c(=N)c3c1CCC3)CCCC2 |  | 1.03 µM (active)
100 | Cc1ccc(NS(=O)(=O)c2c(C)[nH]c(=O)[nH]c2=O)cc1C | -4.65 | 
101 | COc1ccc2c(c1)c1nc3n(c(=O)c1n2CC(=O)Nc1ccccc1)CCS3 | -22.7 | 
102 | CC(=O)Nc1ccc(-c2nc3ccccc3o2)cc1 | 9.6 | 
103 | CCCS(=O)(=O)Nc1c(C(=O)O)[nH]c2ccccc12 |  | inactive
104 | O=C(CN1CCOCC1)N/N=C/c1ccc(-c2ccc(Br)cc2)o1 | -29.5 | 
105 | COc1ccc(N2CCN(C3CC(=O)N(c4ccc5c(c4)OCCO5)C3=O)CC2)cc1 (stereo not given) | 5.91 | 
